Reference: PubChem BioAssay (NCATS)

Biological target: Glucocorticoid receptor (Homo sapiens) (UniProt P04150)
Test: GR-EFC Redistribution (AID 451)
Conditions: CHO-K1 GR-EFC translocation, beta-gal luminescence, 2 h; calls by dose curve
How it was run: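 CHO-K1 cells stably expressing nuclear-localized β-gal enzyme acceptor and GR fused C-terminally to the enzyme donor fragment; ligand-driven nuclear translocation restores β-gal by complementation. Compounds titrated up to 46 uM final, 2 h at 37 °C; luminescence read.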
Potency means the concentration at half of the fitted maximal effect.

Glucocorticoid receptor (Homo sapiens), sequence (P04150 whole entry, looked up): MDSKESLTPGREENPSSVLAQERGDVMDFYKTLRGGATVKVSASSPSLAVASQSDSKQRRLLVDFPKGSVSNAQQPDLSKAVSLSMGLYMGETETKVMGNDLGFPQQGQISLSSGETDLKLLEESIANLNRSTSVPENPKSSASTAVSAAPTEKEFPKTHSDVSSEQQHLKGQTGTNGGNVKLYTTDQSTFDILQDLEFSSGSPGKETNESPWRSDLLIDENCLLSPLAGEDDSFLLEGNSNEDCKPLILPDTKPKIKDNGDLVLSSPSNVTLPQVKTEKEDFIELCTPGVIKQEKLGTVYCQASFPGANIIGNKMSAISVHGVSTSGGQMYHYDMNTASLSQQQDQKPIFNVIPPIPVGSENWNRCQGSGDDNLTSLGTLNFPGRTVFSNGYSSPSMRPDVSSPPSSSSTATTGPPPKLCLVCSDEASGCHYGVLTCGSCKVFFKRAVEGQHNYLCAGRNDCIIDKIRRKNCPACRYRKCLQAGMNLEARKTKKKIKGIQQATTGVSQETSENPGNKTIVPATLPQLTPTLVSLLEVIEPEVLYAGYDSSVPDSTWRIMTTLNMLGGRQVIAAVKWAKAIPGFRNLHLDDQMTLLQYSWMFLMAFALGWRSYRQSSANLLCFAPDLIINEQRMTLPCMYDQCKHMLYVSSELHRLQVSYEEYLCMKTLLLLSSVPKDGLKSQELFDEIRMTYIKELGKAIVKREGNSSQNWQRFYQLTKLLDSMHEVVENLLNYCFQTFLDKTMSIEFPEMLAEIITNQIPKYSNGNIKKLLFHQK

Potency, inactive:
Cc1ccc(Nc2nnc(-c3ccc4c(c3)OCO4)o2)c(C)c1 > 9.22 µM
CN[C@@H](c1ccncc1)[C@@H](NC)c1ccncc1 > 9.22 µM
Cc1cnc(CNc2nc(-c3cccnc3)nc3ccccc23)cn1 > 46 µM
C(=N/Nc1nnc2c(n1)[nH]c1ccccc12)/c1cccnc1 > 9.22 µM
CC(C)[C@@H]1OC(=O)C=CC=CC=CC=CC=CC[C@@H](O)[C@H](C)[C@@H](O)C[C@H](O)C[C@H](O)C[C@H](O)C[C@H](O)C[C@H](O)C[C@H](O)C=C[C@@H]1C > 9.22 µM
COc1ccc2c(c1)Cc1cc(N=[N+]([O-])c3ccc4c(c3)Cc3cc(OC)ccc3-4)ccc1-2 > 9.22 µM
Nc1nc(SC/C=C\c2ccccc2)c2[nH]cnc2n1 > 9.22 µM
O=C(CC(=O)c1ccncc1)c1ccccc1 > 9.22 µM
O=c1oc2cc(N=Cc3ccc4c(c3)OCO4)ccc2c2ccccc12 > 9.22 µM
CSC1(SC2=NCCN2)SC2(NCCN2)S1 > 9.22 µM
O[C@@H](C1=C/C(=C\c2ccncc2)c2ccccc21)c1ccncc1 > 9.22 µM
Nc1nc(SCCc2ccccc2)c2[nH]cnc2n1 > 9.22 µM
Nc1nc(SCc2ccccc2[N+](=O)[O-])c2[nH]cnc2n1 > 9.22 µM
O=S(=O)(c1cnccc1N1CCN(CCO)CC1)N1CCCC1 > 9.22 µM
COc1ccc(Oc2ncc3nc(C)c(=O)n(-c4ccc(OC)cc4)c3n2)cc1 > 46 µM
Cn1ncc2c(NCCc3ccccc3)nc(Cl)nc21 > 9.22 µM
C/C(=N/Nc1ccc2ccccc2n1)c1ccccc1O > 9.22 µM
Nc1[nH]c(=S)[nH]c(=O)c1N=Nc1c(Br)cc(S(N)(=O)=O)cc1Br > 9.22 µM
COc1ccc(C[C@@H]2C(=O)N[C@H](C)C(=O)N(C)[C@@H]3Cc4ccc(cc4)Oc4cc(ccc4O)C[C@H](C(=O)N[C@@H](C)C(=O)N[C@H](C)C(=O)N2C)N(C)C3=O)cc1 > 9.22 µM
O=C(O)c1ccc(SSc2ccc(C(=O)O)cn2)nc1 > 9.22 µM
Cc1ccc(S(=O)(=O)Nc2cc(=O)[nH]c3c2CCC3)cc1 > 9.22 µM
BrC(c1cccc2ccccc12)c1cccc2ccccc12 > 9.22 µM
c1ccc(C[C@@H](Nc2cccnc2)c2ccccc2)cc1 > 9.22 µM
N=C(N)S[C@H]1c2ccccc2-c2cc([N+](=O)[O-])ccc21 > 9.22 µM
CC(C)(C)C(=O)[C@H]([C@@H](c1ccccc1)N1CCOCC1)N1CCOCC1 > 9.22 µM
O=C(O)CCc1nc(-c2ccccc2-n2cccc2)no1 > 9.22 µM
O=C(O)/C(=C\c1ccccc1)Cc1ccccc1 > 9.22 µM
O=S(=O)(O)c1cc(O)c2c(N=Cc3ccccc3O)cc(S(=O)(=O)O)cc2c1 > 9.22 µM
Cn1c(=S)c2[nH]c(SCc3cccnc3)nc2n(C)c1=O > 9.22 µM
CC(C)N1CCN(c2ccncc2S(=O)(=O)N2CCCCC2)CC1 > 9.22 µM
Cc1cc2c(cc1C)NC1=C(N2)O[C@H](c2c[nH]c3ccc(COc4ccccc4)cc23)C1=O > 9.22 µM
COc1cc(Cl)c(CC(=O)c2c[nH]c3ccccc23)cc1OC > 9.22 µM
Cc1ccc2c(c1)N[C@H](c1ccc(C(=O)O)cc1)c1cccn1-2 > 9.22 µM
COc1ccc2c(Cl)cc(NC(=S)Nc3ccccc3)nc2c1 > 9.22 µM
c1ccc2c(c1)-c1nc3ccccc3cc1[C@H]2N1CCOCC1 > 9.22 µM
Nc1cccc(OCc2nc(N)nc(N)c2-c2ccc(Cl)cc2)c1 > 9.22 µM
CC1=C/C(=C(/c2ccc(O)c(C)c2)c2ccccc2C(=O)O)C=CC1=O > 9.22 µM
N#C/C(=C\Nc1ccccn1)C(=O)c1ccco1 > 9.22 µM
Cn1c(=O)c2[nH]c(CCCCc3nc4c([nH]3)c(=O)n(C)c(=S)n4C)nc2n(C)c1=S > 9.22 µM
